The full data set covers some 7,900 targets. This sample favours those with a hit. About 0.6% of all pairs of compound and target were hits. Unmarked numbers belong to inactive results.
Assays:
Assay in all cases: log2 fold change, soluble protein after heating vs DMSO (PISA); higher = thermal stabilisation; K562 cells, 10 uM, 30 min; active = over 0.2 and 3.5 SD of the protein, either way, in both replicates (recomputed)
IRAK-1-4 Inhibitor I = compound: C1COCCN1CCN2C3=CC=CC=C3N=C2NC(=O)C4=CC(=CC=C4)[N+](=O)[O-] [IRAK-1-4 Inhibitor I]
Method in brief: (§1)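 Quantification of soluble protein used TMTpro 16plex LC-MS/MS, with channel sums equalised. Samples were the supernatant after 21,000xg for 90 min of pooled aliquots from K562 cells (2×10^6 cells/mL) treated with 10 μM compound for 30 min, heated for 3 min over 48°C-58°C, and extracted in PBS with 0.5% NP-40 at 4°C. Values, from duplicates, describe thermal stability against control samples on a log2 fold-change scale.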

ibrutinib = compound: C=CC(=O)N1CCC[C@@H](n2nc(-c3ccc(Oc4ccccc4)cc3)c3c(N)ncnc32)C1 [ibrutinib]
Method in brief: as §1

[1] = compound: CC(=O)c1cnc2ccc(-c3cc(Cl)c(O)c(Cl)c3)nc2c1N[C@H]1CC[C@H](CN(C)C)CC1
Method in brief: as §1

ralimetinib = compound: CC(C)(C)Cn1c(N)nc2ccc(-c3[nH]c(C(C)(C)C)nc3-c3ccc(F)cc3)nc21 [ralimetinib]
Method in brief: as §1

[2] = compound: CC(C)(O)CC(=O)NCCn1ccc2ncnc(Nc3ccc(Oc4cccc(C(F)(F)F)c4)c(Cl)c3)c21
Method in brief: as §1

[3] = compound: CC(C)C1=C2N=C(C=C(N2N=C1)NCC3=CC=CC=C3)NCCCCCCN
Method in brief: as §1

[4] = compound: CC(C)C[C@@H](C=O)NC(=O)[C@H](CC(C)C)NC(=O)[C@H](CC(C)C)NC(=O)OCc1ccccc1
Method in brief: as §1

pinometostat = compound: CC(C)N(C[C@H]1O[C@@H](n2cnc3c(N)ncnc32)[C@H](O)[C@@H]1O)[C@H]1C[C@@H](CCc2nc3cc(C(C)(C)C)ccc3[nH]2)C1 [pinometostat]
Method in brief: as §1

[5] = compound: CC1=C(C(CC(=O)N1)C2=CC=C(C=C2)C(F)(F)F)C(=O)NC3=C(C=C4C(=C3)C=NN4)F
Method in brief: as §1

[6] = compound: CC1=C(C2=C(C=C1)C(=O)C3=CC=CC=C3N2CCCN)C
Method in brief: as §1

Chain of UniProt O43665 (O43665 whole entry, looked up): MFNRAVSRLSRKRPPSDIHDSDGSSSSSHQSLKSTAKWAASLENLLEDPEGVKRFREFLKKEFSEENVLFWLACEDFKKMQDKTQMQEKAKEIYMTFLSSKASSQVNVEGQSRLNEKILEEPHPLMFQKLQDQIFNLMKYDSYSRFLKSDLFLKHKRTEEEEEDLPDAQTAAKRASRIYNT
Chain of UniProt P61586 (P61586 whole entry, looked up): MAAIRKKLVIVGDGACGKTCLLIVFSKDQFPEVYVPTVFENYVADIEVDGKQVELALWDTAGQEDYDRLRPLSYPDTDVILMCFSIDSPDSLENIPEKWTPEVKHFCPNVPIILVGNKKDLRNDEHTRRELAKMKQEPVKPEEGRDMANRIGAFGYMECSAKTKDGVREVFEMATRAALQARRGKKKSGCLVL
Chain of UniProt P49756 (P49756 whole entry, looked up): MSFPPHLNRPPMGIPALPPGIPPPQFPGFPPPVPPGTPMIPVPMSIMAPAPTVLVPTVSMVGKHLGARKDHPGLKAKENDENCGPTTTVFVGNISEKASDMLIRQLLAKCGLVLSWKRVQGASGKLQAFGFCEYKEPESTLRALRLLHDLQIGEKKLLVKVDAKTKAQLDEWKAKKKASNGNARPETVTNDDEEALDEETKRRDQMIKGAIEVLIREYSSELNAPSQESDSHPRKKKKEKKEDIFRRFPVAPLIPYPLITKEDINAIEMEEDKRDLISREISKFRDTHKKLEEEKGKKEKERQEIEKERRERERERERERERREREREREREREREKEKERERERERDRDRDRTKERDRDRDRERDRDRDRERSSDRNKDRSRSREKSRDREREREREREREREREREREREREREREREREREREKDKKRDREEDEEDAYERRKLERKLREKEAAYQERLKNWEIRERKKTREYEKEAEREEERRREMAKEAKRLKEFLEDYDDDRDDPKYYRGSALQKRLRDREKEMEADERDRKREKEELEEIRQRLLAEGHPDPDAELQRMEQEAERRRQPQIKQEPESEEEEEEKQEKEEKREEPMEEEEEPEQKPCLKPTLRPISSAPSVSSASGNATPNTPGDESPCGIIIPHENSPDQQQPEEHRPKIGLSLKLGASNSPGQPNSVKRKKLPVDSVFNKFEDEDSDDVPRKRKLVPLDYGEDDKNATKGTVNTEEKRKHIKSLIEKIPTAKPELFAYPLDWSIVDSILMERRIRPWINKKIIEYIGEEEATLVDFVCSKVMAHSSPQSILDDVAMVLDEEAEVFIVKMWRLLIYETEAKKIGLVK
Chain of UniProt O95486 (O95486 whole entry, looked up): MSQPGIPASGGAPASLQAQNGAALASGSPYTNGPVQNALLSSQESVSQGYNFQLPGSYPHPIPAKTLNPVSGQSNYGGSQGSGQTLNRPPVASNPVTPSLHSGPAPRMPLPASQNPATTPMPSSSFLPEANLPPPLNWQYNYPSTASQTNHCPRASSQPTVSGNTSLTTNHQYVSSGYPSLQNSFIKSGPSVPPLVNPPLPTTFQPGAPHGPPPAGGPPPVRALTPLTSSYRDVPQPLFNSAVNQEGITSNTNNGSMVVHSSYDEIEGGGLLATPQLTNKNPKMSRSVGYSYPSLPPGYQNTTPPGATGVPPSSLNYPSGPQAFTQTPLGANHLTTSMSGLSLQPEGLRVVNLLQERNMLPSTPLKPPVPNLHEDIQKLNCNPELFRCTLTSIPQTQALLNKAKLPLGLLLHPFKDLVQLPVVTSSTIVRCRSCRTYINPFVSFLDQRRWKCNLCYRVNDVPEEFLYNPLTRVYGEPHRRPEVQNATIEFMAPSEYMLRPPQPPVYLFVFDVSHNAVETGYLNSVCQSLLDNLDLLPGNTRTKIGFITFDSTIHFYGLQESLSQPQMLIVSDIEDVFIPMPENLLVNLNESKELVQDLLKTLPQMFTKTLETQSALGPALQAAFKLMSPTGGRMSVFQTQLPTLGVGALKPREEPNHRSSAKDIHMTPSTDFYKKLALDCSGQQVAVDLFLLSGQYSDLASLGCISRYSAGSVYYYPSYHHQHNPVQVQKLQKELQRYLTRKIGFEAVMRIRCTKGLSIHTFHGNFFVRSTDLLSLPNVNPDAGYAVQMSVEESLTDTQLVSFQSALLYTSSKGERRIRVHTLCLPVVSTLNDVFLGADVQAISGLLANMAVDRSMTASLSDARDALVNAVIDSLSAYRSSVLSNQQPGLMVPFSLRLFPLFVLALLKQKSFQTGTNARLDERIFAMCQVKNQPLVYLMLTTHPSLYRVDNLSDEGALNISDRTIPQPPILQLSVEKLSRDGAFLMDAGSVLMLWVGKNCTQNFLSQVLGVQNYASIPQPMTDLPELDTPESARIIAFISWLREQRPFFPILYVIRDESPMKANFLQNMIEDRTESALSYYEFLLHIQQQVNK
Chain of UniProt Q9BUV8 (Q9BUV8 whole entry, looked up): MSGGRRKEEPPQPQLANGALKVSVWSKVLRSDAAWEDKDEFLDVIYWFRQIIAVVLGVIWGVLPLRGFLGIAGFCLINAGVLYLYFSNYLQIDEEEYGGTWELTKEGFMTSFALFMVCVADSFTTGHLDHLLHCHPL
Chain of UniProt Q5RL73 (Q5RL73 whole entry, looked up): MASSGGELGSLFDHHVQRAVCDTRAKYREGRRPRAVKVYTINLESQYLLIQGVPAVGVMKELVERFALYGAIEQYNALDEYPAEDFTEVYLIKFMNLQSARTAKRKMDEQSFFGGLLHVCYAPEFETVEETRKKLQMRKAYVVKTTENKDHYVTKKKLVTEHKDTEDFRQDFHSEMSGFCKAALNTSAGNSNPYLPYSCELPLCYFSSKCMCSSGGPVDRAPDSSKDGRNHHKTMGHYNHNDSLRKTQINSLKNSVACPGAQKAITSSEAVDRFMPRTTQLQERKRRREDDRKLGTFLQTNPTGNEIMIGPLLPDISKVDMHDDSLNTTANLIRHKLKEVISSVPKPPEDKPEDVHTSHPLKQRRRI
Chain of UniProt Q86TU7 (Q86TU7 whole entry, looked up): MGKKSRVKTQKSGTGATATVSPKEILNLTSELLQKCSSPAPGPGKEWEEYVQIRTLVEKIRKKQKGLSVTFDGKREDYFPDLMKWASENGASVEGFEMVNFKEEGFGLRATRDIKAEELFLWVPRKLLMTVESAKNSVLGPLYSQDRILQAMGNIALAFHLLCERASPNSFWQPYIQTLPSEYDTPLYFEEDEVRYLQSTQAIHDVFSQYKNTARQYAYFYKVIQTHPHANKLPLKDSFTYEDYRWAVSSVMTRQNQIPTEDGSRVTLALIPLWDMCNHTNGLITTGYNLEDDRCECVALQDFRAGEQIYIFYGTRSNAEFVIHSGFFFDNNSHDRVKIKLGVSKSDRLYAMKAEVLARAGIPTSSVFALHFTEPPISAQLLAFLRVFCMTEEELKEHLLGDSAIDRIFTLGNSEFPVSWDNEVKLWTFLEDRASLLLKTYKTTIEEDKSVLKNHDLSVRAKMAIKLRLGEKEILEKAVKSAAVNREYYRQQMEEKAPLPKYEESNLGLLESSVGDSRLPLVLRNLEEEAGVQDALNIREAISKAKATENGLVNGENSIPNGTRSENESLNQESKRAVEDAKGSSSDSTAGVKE
Chain of UniProt Q99496 (Q99496 whole entry, looked up): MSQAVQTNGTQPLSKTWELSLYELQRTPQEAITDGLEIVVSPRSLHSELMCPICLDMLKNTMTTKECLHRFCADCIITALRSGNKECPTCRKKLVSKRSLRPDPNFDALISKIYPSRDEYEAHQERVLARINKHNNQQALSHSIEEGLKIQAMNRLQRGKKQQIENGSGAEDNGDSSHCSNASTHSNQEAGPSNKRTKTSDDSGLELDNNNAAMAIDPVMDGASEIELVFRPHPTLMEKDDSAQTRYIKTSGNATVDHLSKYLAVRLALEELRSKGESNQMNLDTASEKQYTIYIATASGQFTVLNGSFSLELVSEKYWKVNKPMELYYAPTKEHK
Chain of UniProt O43819 (O43819 whole entry, looked up): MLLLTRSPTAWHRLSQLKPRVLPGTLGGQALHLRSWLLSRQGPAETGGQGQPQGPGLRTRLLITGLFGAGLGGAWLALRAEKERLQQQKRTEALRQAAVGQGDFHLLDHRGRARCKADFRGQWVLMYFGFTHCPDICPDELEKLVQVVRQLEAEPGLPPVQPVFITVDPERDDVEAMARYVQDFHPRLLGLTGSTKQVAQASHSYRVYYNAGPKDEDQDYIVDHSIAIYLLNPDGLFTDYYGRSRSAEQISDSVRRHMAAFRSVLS
Chain of UniProt Q8TBN0 (Q8TBN0 whole entry, looked up): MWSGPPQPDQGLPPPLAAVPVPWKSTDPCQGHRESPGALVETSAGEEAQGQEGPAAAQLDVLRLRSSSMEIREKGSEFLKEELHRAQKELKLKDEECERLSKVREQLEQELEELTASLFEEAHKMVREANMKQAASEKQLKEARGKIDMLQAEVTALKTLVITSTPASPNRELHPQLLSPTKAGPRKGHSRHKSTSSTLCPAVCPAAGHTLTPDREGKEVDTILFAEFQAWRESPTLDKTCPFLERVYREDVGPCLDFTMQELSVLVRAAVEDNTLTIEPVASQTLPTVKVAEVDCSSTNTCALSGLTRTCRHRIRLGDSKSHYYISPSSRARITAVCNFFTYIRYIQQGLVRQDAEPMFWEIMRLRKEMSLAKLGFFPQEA
Chain of UniProt Q7L4I2 (Q7L4I2 whole entry, looked up): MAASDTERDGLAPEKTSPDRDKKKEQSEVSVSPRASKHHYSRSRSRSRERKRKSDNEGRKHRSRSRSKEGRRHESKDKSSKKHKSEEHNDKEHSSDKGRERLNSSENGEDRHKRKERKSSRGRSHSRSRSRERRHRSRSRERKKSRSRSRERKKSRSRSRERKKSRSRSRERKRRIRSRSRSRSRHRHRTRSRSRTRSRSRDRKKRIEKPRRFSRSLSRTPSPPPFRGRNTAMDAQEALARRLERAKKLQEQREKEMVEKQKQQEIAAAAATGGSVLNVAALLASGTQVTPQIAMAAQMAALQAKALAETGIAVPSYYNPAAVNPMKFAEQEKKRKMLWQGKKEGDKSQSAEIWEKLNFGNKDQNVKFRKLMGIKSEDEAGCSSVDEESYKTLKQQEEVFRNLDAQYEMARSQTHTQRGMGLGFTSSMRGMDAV

Target | log2 fold change (IRAK-1-4 Inhibitor I) | log2 fold change (ibrutinib) | log2 fold change [1] | log2 fold change (ralimetinib) | log2 fold change [2] | log2 fold change [3] | log2 fold change [4] | log2 fold change (pinometostat) | log2 fold change [5] | log2 fold change [6]
SASH1 (UniProt O94885) | 0.145 | -0.069 | -0.097 | -0.138 | 0.002 | -0.25 | 0.152 | 0.081 | -0.077 | 0.07
RAB3IL1 (UniProt Q8TBN0) | 0.018 | -0.009 | 0.018 | 0.064 | -0.036 | -0.014 | 0.057 | -0.029 | -0.004 | 0.037
RUFY1 (UniProt Q96T51) | -0.019 | -0.002 | 0.101 | 0.034 | -0.092 | -0.182 | 0.011 | 0.083 | -0.003 | -0.014
RBM25 (UniProt P49756) | 0.031 | 0.01 | -0.032 | 0.102 | -0.044 | 0.026 | 0.057 | -0.039 | -0.001 | 0.042
RBBP6 (UniProt Q7Z6E9) | -0.099 | -0.082 | -0.114 | 0.02 | 0.044 | -0.089 | -0.023 | -0.078 | -0.021 | -0.022
SCG3 (UniProt Q8WXD2) | -0.003 | 0.035 | -0.107 | 0.061 | 0.039 | 0.203 | 0.038 | -0.139 | 0.05 | -0.359
RSRC2 (UniProt Q7L4I2) | 0.03 | -0.035 | -0.284 (active) | 0.012 | -0.033 | -0.013 | -0.026 | -0.019 | 0.028 | 0.016
RPS2 (UniProt P15880) | -0.101 | 0.042 | 0.085 | 0.055 | 0.019 | -0.004 | 0.061 | 0.222 | 0.032 | -0.682 (active)
RBM48 isoform 2 (UniProt Q5RL73) | 0.15 | 0.051 | -0.018 | 0.004 | 0.004 | 0.156 | -0.301 | 0.068 | -0.099 | -0.151
RGS10 (UniProt O43665) | 0.046 | 0.047 | -0.024 | 0.026 | -0.025 | -0.057 | -0.004 | 0.087 | -0.008 | 0.015
RPS3A (UniProt P61247) | -0.133 | 0.028 | 0.072 | 0.053 | 0.069 | -0.071 | 0.059 | 0.108 | 0.03 | -0.565 (active)
SETD3 (UniProt Q86TU7) | -0.007 | 0.011 | -0.018 | -0.041 | -0.013 | 0.027 | -0.022 | 0.002 | -0.03 | 0.05
SEC24A (UniProt O95486) | -0.038 | -0.017 | -0.013 | 0.018 | -0.066 | -0.057 | -0.005 | 0.005 | 0.009 | 0.019
RPL31 (UniProt P62899) | -0.168 | -0.021 | 0.138 | 0.1 | 0.052 | -0.013 | 0.14 | 0.273 | -0.006 | -0.625 (active)
SCO2 (UniProt O43819) | 0.02 | 0.014 | -0.06 | 0.142 | -0.154 | -0.071 | 0.024 | 0.054 | – | 0.07
RNF2 (UniProt Q99496) | -0.024 | 0.086 | 0.001 | – | -0.065 | 0.091 | – | 0.066 | 0.04 | -0.058
RAF1 isoform 2 (UniProt P04049) | -0.038 | -0.058 | -0.263 | -0.054 | -0.072 | -0.12 | 0.066 | 0.29 | – | 0.09
RPS5 (UniProt P46782) | -0.137 | 0.045 | 0.083 | 0.103 | 0 | -0.015 | -0.019 | 0.091 | 0.034 | -0.551 (active)
RAD50, A0A494C0Y7 | 0.015 | 0.072 | -0.037 | -0.085 | – | – | 0.196 | 0.015 | – | 0.051
RHOA (UniProt P61586) | 0.108 | -0.015 | 0.047 | 0.251 | -0.034 | 0.063 | -0.07 | -0.023 | 0.002 | -0.007
SEH1L isoform 1 (UniProt Q96EE3) | 0.028 | -0.021 | -0.056 | -0.014 | 0.03 | -0.019 | -0.026 | 0.011 | 0.039 | 0
RMC1 (UniProt Q96DM3) | 0.038 | 0.03 | -0.026 | -0.025 | -0.002 | -0.209 | 0.011 | -0.015 | 0.028 | 0.039
SHROOM2 (UniProt Q13796) | 0.236 | 0.065 | 0.137 | – | 0.009 | 0.155 | – | -0.182 | -0.015 | 0.072
RAB33B (UniProt Q9H082) | 0.072 | 0.016 | -0.019 | -0.092 | 0.027 | 0.113 | 0.112 | -0.015 | -0.011 | -0.002
SCAF8 isoform 2 (UniProt Q9UPN6) | 0.035 | -0.057 | -0.145 | -0.054 | -0.169 | -0.417 (active) | 0.23 | 0.065 | -0.05 | 0.138
RBM8A (UniProt Q9Y5S9) | -0.027 | -0.017 | 0.127 | -0.015 | -0.002 | 0.128 | 0.024 | -0.015 | -0.029 | 0.027
RAB5IF isoform 5 (UniProt Q9BUV8) | -0.082 | 0.031 | 0.048 | 0.3 | 0.021 | -0.187 | -0.143 | -0.105 | -0.12 | -0.036
RPAIN isoform 8 (UniProt Q86UA6) | -0.022 | 0.034 | -0.124 | -0.048 | 0.048 | – | -0.221 | 0.011 | – | -0.168
RABGGTA (UniProt Q92696) | 0.064 | -0.021 | -0.02 | -0.038 | -0.021 | 0.049 | -0.041 | -0.027 | 0 | 0.046
SAFB2 (UniProt Q14151) | -0.065 | -0.012 | 0.026 | 0.037 | 0.165 | 0.042 | 0.049 | 0.05 | 0.018 | -0.074
